In PubChem BioAssay (Tox21):
Several values for one entry are separate records, joined by “and”; a condition that tells them apart may be missing. Identical values can stand only once. Results filed as inconclusive are left out. Entries that show only a call come without a potency. Some compounds were tested as several samples or in several runs, with calls that do not always agree. Activity calls are given as the source filed them. Unless noted, the call rests on the fitted dose curve; in most records, active means well fitted curve in the direction sought with a large enough effect in the repeat runs; inconclusive means weak or mixed curves; inactive means no such curve, though single readings can be large; an effect the other way counts as inactive or inconclusive.

Experiments:
[1] = target: Acetylcholinesterase (Homo sapiens) (UniProt P22303); assay: Acetylcholinesterase (AChE) small molecule antagonists: enzyme-based qHTS assay (AID 1347397; calls by dose curve; further: nearly all actives have a fitted effect of over 55% in size; further: potency means the concentration at half of the fitted maximal effect); conditions: Potency: AChE enzyme activity inhibition; outcome: AChE enzyme activity inhibition
Chain of Acetylcholinesterase (Homo sapiens) (P22303 whole entry, looked up): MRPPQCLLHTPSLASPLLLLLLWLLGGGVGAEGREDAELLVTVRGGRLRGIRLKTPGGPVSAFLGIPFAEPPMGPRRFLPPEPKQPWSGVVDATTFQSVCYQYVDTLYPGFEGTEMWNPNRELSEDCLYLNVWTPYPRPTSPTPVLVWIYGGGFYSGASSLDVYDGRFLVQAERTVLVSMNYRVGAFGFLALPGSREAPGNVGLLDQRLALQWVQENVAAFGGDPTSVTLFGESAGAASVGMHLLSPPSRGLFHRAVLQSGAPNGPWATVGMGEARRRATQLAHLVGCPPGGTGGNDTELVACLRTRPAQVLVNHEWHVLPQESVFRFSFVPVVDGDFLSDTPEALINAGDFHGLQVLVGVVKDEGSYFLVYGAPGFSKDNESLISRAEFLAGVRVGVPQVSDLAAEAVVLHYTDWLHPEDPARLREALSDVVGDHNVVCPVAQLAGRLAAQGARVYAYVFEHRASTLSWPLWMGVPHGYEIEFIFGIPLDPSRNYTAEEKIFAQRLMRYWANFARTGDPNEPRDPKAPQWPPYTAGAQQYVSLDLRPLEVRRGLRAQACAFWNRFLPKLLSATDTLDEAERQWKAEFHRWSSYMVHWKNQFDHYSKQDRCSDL
How it was run: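 Enzyme inhibition was scored from DTNB-detected thiocholine formed by recombinant human AChE acting on acetylthiocholine. The 30 min compound preincubation and 10 min substrate reaction were both run at room temperature, with DMSO as vehicle control.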

[2] = target: Acetylcholinesterase (Homo sapiens) (UniProt P22303); assay: Acetylcholinesterase (AChE) small molecule antagonists: fluorescence cell-based qHTS assay (AID 1347398; calls by dose curve; further: nearly all actives have a fitted effect of over 50% in size; further: potency means the concentration at half of the fitted maximal effect); conditions: Potency: AChE activity; outcome: AChE activity
How it was run: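 Endogenous acetylcholinesterase of SH-SY5Y neuroblastoma cells is measured in situ. After overnight attachment and 30 min compound exposure, cells receive acetylthiocholine and Thiolite Green; fluorescence is read after 40 min at room temperature.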

[3] = target: Acetylcholinesterase (Homo sapiens) (UniProt P22303); assay: Acetylcholinesterase (AChE) small molecule antagonists: enzyme-based qHTS assay with human liver microsomes (AID 1347399; calls by dose curve; further: nearly all actives have a fitted effect of over 60% in size); conditions: Potency: qHTS inhibition; outcome: qHTS inhibition
How it was run: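 Recombinant human AChE (50 mU/mL in the enzyme mix) and human liver microsomes (0.25 mg/mL final) were preincubated with compound and NADPH (0.25 mg/mL final) for 30 min at 37 C. Acetylthiocholine/DTNB was then added; thiocholine was read colorimetrically after 10 min at room temperature.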

[4] = target: Cytochrome P450 2D6 (Homo sapiens) (UniProt P10635); assay: Cytochrome P450 Family 2 Subfamily D Member 6 (CYP2D6) small molecule antagonists: luciferase reporter qHTS assay (AID 1671196); further: nearly all actives have a fitted effect of over 50% in size; further: potency means the concentration at half of the fitted maximal effect
Chain of Cytochrome P450 2D6 (Homo sapiens) (P10635 whole entry, looked up): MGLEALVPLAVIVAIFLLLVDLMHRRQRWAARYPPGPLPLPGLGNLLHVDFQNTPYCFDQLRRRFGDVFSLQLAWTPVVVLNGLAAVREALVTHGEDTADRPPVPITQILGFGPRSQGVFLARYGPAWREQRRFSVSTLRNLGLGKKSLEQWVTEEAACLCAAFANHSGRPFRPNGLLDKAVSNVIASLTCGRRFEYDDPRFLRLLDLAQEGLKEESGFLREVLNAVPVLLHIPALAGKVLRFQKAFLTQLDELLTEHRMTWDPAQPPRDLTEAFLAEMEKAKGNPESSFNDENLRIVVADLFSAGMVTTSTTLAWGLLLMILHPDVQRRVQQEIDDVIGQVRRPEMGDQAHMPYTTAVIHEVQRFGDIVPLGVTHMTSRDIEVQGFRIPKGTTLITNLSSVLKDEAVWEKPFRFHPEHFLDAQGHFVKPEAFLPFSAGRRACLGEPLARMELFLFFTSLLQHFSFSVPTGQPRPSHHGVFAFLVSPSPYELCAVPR
How it was run: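 CYP2D6 enzyme–substrate mix was held with compound for 10 min at room temperature, then NADPH regeneration solution was added and the reaction ran 1 h at room temperature. Luciferin product was detected by luminescence after 20 min with detection reagent.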

[5] = target: Cytochrome P450 1A2 (Homo sapiens) (UniProt P05177); assay: Cytochrome P450 Family 1 Subfamily A Member 2 (CYP1A2) small molecule antagonists: luciferase reporter qHTS assay (AID 1671199); further: nearly all actives have a fitted effect of over 50% in size; further: potency means the concentration at half of the fitted maximal effect
Chain of Cytochrome P450 1A2 (Homo sapiens) (P05177 whole entry, looked up): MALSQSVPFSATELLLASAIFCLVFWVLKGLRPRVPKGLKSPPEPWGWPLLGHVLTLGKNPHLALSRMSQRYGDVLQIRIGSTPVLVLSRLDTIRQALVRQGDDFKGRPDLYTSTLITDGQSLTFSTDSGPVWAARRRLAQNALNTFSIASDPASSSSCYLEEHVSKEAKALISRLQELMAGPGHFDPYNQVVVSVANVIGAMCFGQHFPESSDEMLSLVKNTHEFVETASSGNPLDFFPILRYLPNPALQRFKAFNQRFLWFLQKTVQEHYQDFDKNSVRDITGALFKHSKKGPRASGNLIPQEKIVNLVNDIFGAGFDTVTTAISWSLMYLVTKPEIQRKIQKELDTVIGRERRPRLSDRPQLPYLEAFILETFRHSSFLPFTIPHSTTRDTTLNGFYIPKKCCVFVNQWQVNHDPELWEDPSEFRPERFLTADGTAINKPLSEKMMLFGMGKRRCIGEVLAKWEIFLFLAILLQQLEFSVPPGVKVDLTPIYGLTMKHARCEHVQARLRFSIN
How it was run: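 Human CYP1A2 activity measured with a P450-Glo proluciferin substrate; compounds in DMSO preincubated 10 min at room temperature with enzyme-substrate mix, then NADPH regeneration system added for 1 h. Luciferin detection reagent, 20 min, luminescence read.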

[6] = target: Voltage-gated inwardly rectifying potassium channel KCNH2 (Homo sapiens) (UniProt Q12809); assay: Human Ether-a-go-go-Related Gene (hERG) channel small molecule antagonists: fluorescence cell-based qHTS assay (AID 1671200); further: nearly all actives have a fitted effect of over 50% in size; further: potency means the concentration at half of the fitted maximal effect
Chain of Voltage-gated inwardly rectifying potassium channel KCNH2 (Homo sapiens) (Q12809 whole entry, looked up): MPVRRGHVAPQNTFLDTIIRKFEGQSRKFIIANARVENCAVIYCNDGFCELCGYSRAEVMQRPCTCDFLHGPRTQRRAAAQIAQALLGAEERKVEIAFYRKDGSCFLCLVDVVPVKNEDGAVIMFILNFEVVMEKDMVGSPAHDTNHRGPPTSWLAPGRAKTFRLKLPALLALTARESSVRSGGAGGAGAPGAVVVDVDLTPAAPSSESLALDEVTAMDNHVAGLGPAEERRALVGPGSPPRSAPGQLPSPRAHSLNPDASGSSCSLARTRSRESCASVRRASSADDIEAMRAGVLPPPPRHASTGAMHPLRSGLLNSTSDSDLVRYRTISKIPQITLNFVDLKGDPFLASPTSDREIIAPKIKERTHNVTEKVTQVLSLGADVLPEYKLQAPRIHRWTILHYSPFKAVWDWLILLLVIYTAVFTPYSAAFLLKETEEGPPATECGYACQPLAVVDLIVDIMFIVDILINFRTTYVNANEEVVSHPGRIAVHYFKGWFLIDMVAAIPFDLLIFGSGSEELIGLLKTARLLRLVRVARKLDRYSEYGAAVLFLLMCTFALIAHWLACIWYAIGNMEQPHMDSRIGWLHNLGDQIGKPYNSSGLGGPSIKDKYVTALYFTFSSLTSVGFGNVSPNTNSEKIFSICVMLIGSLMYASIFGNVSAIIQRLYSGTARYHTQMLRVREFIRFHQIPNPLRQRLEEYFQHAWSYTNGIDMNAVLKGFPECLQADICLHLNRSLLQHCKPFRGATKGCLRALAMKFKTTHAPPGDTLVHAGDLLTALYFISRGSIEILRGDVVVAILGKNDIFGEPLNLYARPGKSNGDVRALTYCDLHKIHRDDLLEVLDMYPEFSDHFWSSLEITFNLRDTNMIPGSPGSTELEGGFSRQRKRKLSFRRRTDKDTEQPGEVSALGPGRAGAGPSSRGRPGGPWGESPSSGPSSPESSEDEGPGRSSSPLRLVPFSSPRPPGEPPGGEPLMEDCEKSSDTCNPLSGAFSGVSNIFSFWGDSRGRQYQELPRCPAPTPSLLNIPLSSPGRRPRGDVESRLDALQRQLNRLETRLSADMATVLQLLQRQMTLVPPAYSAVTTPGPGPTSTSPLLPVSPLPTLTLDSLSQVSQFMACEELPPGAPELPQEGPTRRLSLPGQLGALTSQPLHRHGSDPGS
How it was run: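 Quantitative HTS in hERG-U2OS cells: thallium entry through the channel reports activity, read as continuous 480/540 nm fluorescence over 2 min after stimulus addition.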

[7] = target: Cytochrome P450 2C19 (Homo sapiens) (UniProt P33261); assay: Cytochrome P450 Family 2 Subfamily C Member 19 (CYP2C19) small molecule antagonists: luciferase reporter qHTS assay (AID 1671197); further: nearly all actives have a fitted effect of over 65% in size; further: potency means the concentration at half of the fitted maximal effect
Chain of Cytochrome P450 2C19 (Homo sapiens) (P33261 whole entry, looked up): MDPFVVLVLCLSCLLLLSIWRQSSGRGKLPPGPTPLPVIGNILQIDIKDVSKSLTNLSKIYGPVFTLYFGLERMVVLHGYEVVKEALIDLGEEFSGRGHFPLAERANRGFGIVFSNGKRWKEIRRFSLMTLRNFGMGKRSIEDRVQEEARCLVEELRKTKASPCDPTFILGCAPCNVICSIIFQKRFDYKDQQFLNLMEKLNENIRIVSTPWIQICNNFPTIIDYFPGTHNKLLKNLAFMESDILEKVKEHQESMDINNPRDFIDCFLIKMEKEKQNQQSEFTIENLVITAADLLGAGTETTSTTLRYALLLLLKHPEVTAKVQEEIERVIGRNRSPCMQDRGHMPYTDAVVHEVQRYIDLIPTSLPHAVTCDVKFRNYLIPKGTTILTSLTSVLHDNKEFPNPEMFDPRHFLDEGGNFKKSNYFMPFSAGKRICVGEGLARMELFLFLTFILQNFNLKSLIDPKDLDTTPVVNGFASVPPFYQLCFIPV
How it was run: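 Light output is proportional to CYP2C19 activity: proluciferin substrate is converted to luciferin, then detected by a luciferin detection reagent that also stops the 1 h, 37C NADPH-driven reaction. Ketoconazole serves as positive control.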

[8] = target: Cytochrome P450 2C9 (Homo sapiens) (UniProt P11712); assay: Cytochrome P450 Family 2 Subfamily C Member 9 (CYP2C9) small molecule antagonists: luciferase reporter qHTS assay (AID 1671198); further: nearly all actives have a fitted effect of over 50% in size; further: potency means the concentration at half of the fitted maximal effect
Chain of Cytochrome P450 2C9 (Homo sapiens) (P11712 whole entry, looked up): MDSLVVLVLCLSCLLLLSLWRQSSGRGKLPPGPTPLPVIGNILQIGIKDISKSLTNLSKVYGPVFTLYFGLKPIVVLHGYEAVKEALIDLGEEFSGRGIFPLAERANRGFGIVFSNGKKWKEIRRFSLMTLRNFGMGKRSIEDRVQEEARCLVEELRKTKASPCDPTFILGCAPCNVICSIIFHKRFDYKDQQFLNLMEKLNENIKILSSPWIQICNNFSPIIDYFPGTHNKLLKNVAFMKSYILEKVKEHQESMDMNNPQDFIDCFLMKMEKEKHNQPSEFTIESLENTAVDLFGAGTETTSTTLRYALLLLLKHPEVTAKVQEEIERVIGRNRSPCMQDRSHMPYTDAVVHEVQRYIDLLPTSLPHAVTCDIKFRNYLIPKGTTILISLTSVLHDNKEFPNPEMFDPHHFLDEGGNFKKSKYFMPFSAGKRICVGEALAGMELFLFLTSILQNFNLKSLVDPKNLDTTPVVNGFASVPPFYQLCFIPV
How it was run: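 P450-Glo proluciferin substrate with CYP2C9 enzyme; 10 min RT preincubation, then NADPH regeneration 1 h at 37C; luciferin detection reagent 20 min RT, luminescence in relative luminescence units.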

[9] = target: Cytochrome P450 3A4 (Homo sapiens) (UniProt P08684); assay: Cytochrome P450 Family 3 Subfamily A Member 4 (CYP3A4) small molecule antagonists: luciferase reporter qHTS assay (AID 1671201); further: nearly all actives have a fitted effect of over 50% in size; further: potency means the concentration at half of the fitted maximal effect
Chain of Cytochrome P450 3A4 (Homo sapiens) (P08684 whole entry, looked up): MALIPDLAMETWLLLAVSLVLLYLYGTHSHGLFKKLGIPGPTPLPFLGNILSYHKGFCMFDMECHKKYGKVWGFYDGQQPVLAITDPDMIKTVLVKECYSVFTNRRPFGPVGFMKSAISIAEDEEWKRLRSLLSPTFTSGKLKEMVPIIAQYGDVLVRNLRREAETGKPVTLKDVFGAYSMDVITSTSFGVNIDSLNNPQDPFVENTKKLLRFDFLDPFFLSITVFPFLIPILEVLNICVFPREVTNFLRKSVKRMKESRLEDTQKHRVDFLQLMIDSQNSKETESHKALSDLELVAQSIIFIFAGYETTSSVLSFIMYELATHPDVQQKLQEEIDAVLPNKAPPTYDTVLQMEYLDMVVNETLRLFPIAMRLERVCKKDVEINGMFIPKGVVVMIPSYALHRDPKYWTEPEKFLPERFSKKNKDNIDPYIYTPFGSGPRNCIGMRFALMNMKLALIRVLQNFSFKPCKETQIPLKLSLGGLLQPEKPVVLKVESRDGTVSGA
How it was run: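 Inhibition of CYP3A4 is measured as loss of light: the enzyme converts a proluciferin substrate to luciferin, detected luminescently. Reaction ran 1 h at room temperature with NADPH regeneration after a 10 min compound preincubation.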

Row | SMILES | Potency [1] | Potency [2] | Potency [3] | Potency [4] | Potency [5] | Potency [6] | Potency [7] | Potency [8] | Potency [9] | outcome [1] | outcome [2] | outcome [3]
1 | Nc1ccc2c(c1)Cc1ccccc1-2 | inactive | inactive | inactive | 62.9 µM (active) | 1.25 µM (active) | inactive |  |  |  |  |  | 
2 | COc1ccc(C(O)(c2cncnc2)C2CC2)cc1 (configuration not stated) | inactive | inactive | inactive |  |  | inactive | 20 µM (active) | 63.3 µM (active) | 0.894 µM (active) |  |  | 
3 | O=C([O-])c1ccccn1.O=C([O-])c1ccccn1.O=C([O-])c1ccccn1.[Cr+3] | inactive | inactive | inactive | 79.9 µM (active) | 79.9 µM (active) | inactive |  |  |  |  |  | 
4 | O=[N+]([O-])c1cc(Cl)c(Cl)cc1Cl | inactive | inactive | inactive | inactive | 5.61 µM (active) | inactive |  | inactive | inactive |  |  | 
5 | Cc1nc2ccccc2c(=O)n1-c1ccccc1Cl | inactive | inactive | inactive |  | inactive | inactive | 2.77 µM (active) | 39.1 µM (active) | inactive |  |  | 
6 | CC(C)CCCCCCCOC(=O)c1ccccc1C(=O)OCCCCCCCC(C)C | inactive | inactive | inactive | inactive | inactive | inactive |  |  |  |  |  | 
7 | CCC(=O)O[C@@H]1C=C2CCC3C(CCC4(C)C3CC[C@@H]4OC(=O)CC)C2CC1 (some centres not stated) | inactive | inactive | inactive | inactive |  | inactive |  | 15.5 µM (active) | inactive |  |  | 
8 | Cc1cccc(C)c1NC1=NCCCS1 | inactive | inactive | inactive | 11 µM (active) | inactive | inactive |  |  |  |  |  | 
9 | CC(C)[C@@H](C(=O)O[C@@H](C#N)c1cccc(Oc2ccccc2)c1)c1ccc(Cl)cc1 | inactive | inactive | inactive | 32.2 µM (active) and inactive | inactive | inactive |  | 7.21 µM (active) and 12.6 µM (active) | inactive |  |  | 
10 | CC(C)(C#N)C(C)(C)C#N | inactive | inactive | inactive | inactive |  | inactive |  | inactive | inactive |  |  | 
11 | FC(F)OC(F)(F)C(F)Cl (configuration not stated) | inactive | inactive | inactive |  | 35.6 µM (active) | inactive | inactive | inactive |  |  |  | 
12 | CCOC(=O)c1cncn1C(C)c1ccccc1 (configuration not stated) | inactive | inactive | inactive | inactive |  | inactive |  | 12.3 µM (active) |  |  |  | 
13 | COc1ccc(C(=O)c2c(C)n(CCN3CCOCC3)c3ccccc23)cc1 | inactive | inactive | inactive | 15.5 µM (active) |  | inactive |  |  |  |  |  | 
14 | CC(C)(c1ccccc1)c1cc(-n2nc3ccccc3n2)c(O)c(C(C)(C)c2ccccc2)c1 | inactive | inactive | inactive | inactive |  | inactive |  | inactive | inactive |  |  | 
15 | CCCCOC(=O)CCC(=O)OCCCC | inactive | inactive | inactive | inactive | 20 µM (active) | inactive |  |  | inactive |  |  | 
16 | CCCC[P+](CC)(CCCC)CCCC (tested in a mixture with another compound) | inactive | inactive | inactive | 0.0716 µM (active) | inactive | 24.7 µM (active) |  | inactive | inactive |  |  | 
17 | C#CC(O)(C=CCl)CC (configuration not stated) | inactive | inactive | inactive | inactive | inactive | inactive |  | inactive | inactive |  |  | 
18 | CN1C[C@H](C(=O)N[C@]2(C)O[C@@]3(O)[C@@H]4CCCN4C(=O)[C@H](Cc4ccccc4)N3C2=O)C=C2c3cccc4[nH]cc(c34)C[C@H]21 | 5.67 µM (active) | 0.505 µM (active) | inactive | 28.4 µM (active) and inactive | 20.1 µM (active) | 22 µM (active) |  |  |  |  |  | 
19 | SCc1ccccc1 | inactive | inactive | inactive | inactive | 32.6 µM (active) |  |  | 36.6 µM (active) | inactive |  |  | 
20 | COC(=O)Cc1ccccc1 | inactive | inactive | inactive | inactive | inactive | inactive |  |  | inactive |  |  | 
21 | O=C1c2ccccc2C(=O)N1SC(Cl)(Cl)Cl | inactive | inactive | inactive | inactive | 24.8 µM (active) and 22.4 µM (active) | 24.2 µM (active) and 38.9 µM (active) |  |  |  |  |  | 
22 | C=CCSSCC=C | inactive | inactive | inactive | inactive | 31.7 µM (active) | inactive |  |  |  |  |  | 
23 | CCOc1cccc(C2(N3CCN(c4ccccc4)CC3)CCC(C)CC2)c1 (configuration not stated) |  |  |  | inactive | 20 µM (active) | inactive |  |  |  | inactive | inactive | inactive
24 | CCCC1CCCCN1 (configuration not stated) | inactive | inactive | inactive |  | inactive | inactive | inactive | inactive | inactive |  |  | 
25 | CCc1ccccc1N | inactive | inactive | inactive |  |  | inactive | 89.4 µM (active) |  |  |  |  | 
26 | CCOC(=O)C1OC1(C)c1ccccc1 (configuration not stated) | inactive | inactive |  | 71.6 µM (active) and inactive |  | inactive | 35.9 µM (active) and 71 µM (active) |  |  |  |  | 
27 | C=C(C)C(=O)OCCCCOC(=O)C(=C)C | inactive | inactive |  | inactive | 25.2 µM (active) | inactive | 7.96 µM (active) | 39.9 µM (active) | inactive |  |  | 
28 | Nc1ccccc1C(=O)OCC(O)CO (configuration not stated) | inactive | inactive |  | inactive | inactive | inactive | inactive |  |  |  |  | 
